# Source: PubChem BioAssay (Tox21)
# Values without a mark were called inactive. Records with an inconclusive call do not appear. Where a call stands in place of a potency, no number is given. The source made the active and inactive calls. The call rests on the fitted dose curve; in most records, active means well fitted curve in the direction sought with a large enough effect in the repeat runs; inconclusive means weak or mixed curves; inactive means no such curve, though single readings can be large; an effect the other way counts as inactive or inconclusive.
# Assays:
# [1] = A CellTox Green Cytotoxicity Assay to monitor cytotoxicity in HEK293 cells - 0 hour (AID 1224869); further: nearly all actives have a fitted effect of over 50% in size
# Outline: (§1)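 Cells (HEK293, 600/well) and dye reagent are dispensed together. After 5 h at 37 C, 23 nL compound is pinned in. Plates stay at 37 C for 40 h with fluorescence read at 0h, 8h, 16h, 24h, 32h and 40h.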
# [2] = A CellTox Green Cytotoxicity Assay to monitor cytotoxicity in HEK293 cells - 40 hour (AID 1224871); further: nearly all actives have a fitted effect of over 45% in size; further: potency means the concentration at half of the fitted maximal effect
# Outline: as §1
# [3] = qHTS RealTime-Glo MT Cell Viability Assay in HepG2 cells - 8 hour (AID 1224873); further: nearly all actives have a fitted effect of over 55% in size; further: potency means the concentration at half of the fitted maximal effect
# Outline: (§2)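 Real-time viability: cells seeded at 600 per well together with NanoLuc and cell-permeant prosubstrate, compounds added after 5 h incubation. Luminescence tracked at 0, 8, 16, 24, 32 and 40 h of exposure.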
# [4] = qHTS RealTime-Glo MT Cell Viability Assay in HepG2 cells - 24 hour (AID 1224867); further: nearly all actives have a fitted effect of over 50% in size; further: potency means the concentration at half of the fitted maximal effect
# Outline: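 Compound treatment began 5 h after plating HepG2 cells (600/well) with NanoLuc luciferase and prosubstrate. Plates stayed at 37 C for 40 h; luminescence was captured at six time points, 0 h through 40 h.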
# [5] = qHTS RealTime-Glo MT Cell Viability Assay in HEK293 cells - 32 hour (AID 1224868); further: top concentration of the series differs between compounds; nearly all actives have a fitted effect of over 50% in size
# Outline: (§3)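 Quantitative high-throughput screen of the Tox21 10K library in HEK293: cells and RealTime-Glo reagents plated together, compound added at 5 h, luminescence monitored through 40 h at 37 C.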
# [6] = qHTS RealTime-Glo MT Cell Viability Assay in HepG2 cells - 40 hour (AID 1224870); further: nearly all actives have a fitted effect of over 50% in size; further: potency means the concentration at half of the fitted maximal effect
# Outline: as §2
# [7] = qHTS RealTime-Glo MT Cell Viability Assay in HEK293 cells - 16 hour (AID 1224872); further: nearly all actives have a fitted effect of over 50% in size; further: potency means the concentration at half of the fitted maximal effect
# Outline: as §3
# [8] = qHTS RealTime-Glo MT Cell Viability Assay in HEK293 cells - 40 hour (AID 1224874); settings: RealTime-Glo luminescence; max response: stronger effect = lower value; further: nearly all actives have a fitted effect of over 50% in size; further: potency means the concentration at half of the fitted maximal effect
# Outline: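 Real-time viability in HEK293: signal arises when living cells convert a prosubstrate for NanoLuc in the medium, so luminescence tracks viable cell number. Compound (23 nL, DMSO) added 5 h post-seeding; kinetic reads at 0–40 h, 37 C.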
SMILES,Potency [1],Potency [2],Potency [3],Potency [4],Potency [5],Potency [6],Potency [7],max response [8],Potency [8]
O=C(Cl)c1ccc(Cl)cc1Cl,inactive,49 µM (active),inactive,–,–,–,–,–,–
CCc1cccc(C)c1N(C(=O)CS(=O)(=O)O)C(C)COC (centres undefined),–,inactive,inactive,inactive,inactive,inactive,inactive,-1.03%,–
Cc1ccc2sc3cccc(C)c3c2c1,–,–,inactive,inactive,inactive,inactive,inactive,–,–
CCNc1nc(NC(C)(C)C)nc(OC)n1,inactive,inactive,inactive,inactive,–,–,inactive,–,–
O=[N+]([O-])c1ccc(CO)cc1,–,inactive,inactive,inactive,inactive,–,inactive,–,–
Cn1c(=O)[nH]c2ncn(C)c2c1=O,–,–,inactive,inactive,inactive,inactive,inactive,3.46%,–
C=Cc1ccc(O)c(OC)c1,–,inactive,inactive,inactive,inactive,–,inactive,–,–
c1ccc2c(c1)-c1ccc3ccc4cccc5cc-2c1c3c45,–,–,inactive,inactive,inactive,inactive,inactive,8.42%,–
ClC(c1ccccc1)(c1ccccc1)c1ccccc1,–,–,inactive,inactive,inactive,inactive,inactive,-24.6%,–
CC(C=O)c1ccccc1 (centres undefined),inactive,inactive,inactive,inactive,–,inactive,inactive,-16.6%,–
COc1c(Br)cc(Br)c(C)c1Br,–,inactive,inactive,inactive,inactive,inactive,inactive,1.46%,–
O=C(N[C@H](CO)[C@H](O)c1ccc([N+](=O)[O-])cc1)C(Cl)Cl,–,–,inactive,inactive,–,inactive,–,–,–
NCc1ccco1,inactive,–,inactive,inactive,–,–,inactive,–,–
O=C(CCN1CCC(c2ccccc2)C1)c1ccc2c(c1)OCCO2 (centres undefined),inactive,–,–,–,–,21.3 µM (active),–,–,–
CC(C)(C)c1ccc(OC2CCCCC2O)cc1 (centres undefined),inactive,49 µM (active),inactive,inactive,–,inactive,–,–,–
CC(C)=CCC[C@H](C)CC=O,–,–,inactive,inactive,inactive,inactive,inactive,11.6%,–
CC1=C(/C=C/C(C)=C/C=C/C(C)=C\C(=O)O)C(C)(C)CCC1,inactive,–,inactive,inactive,–,inactive,inactive,–,–
[Cl][Dy]([Cl])[Cl],–,inactive,inactive,inactive,inactive,inactive,inactive,-3.97%,–
N#Cc1ccc(C/C(=N/NC(=O)Nc2ccc(OC(F)(F)F)cc2)c2cccc(C(F)(F)F)c2)cc1,inactive,inactive,inactive,–,inactive,–,inactive,-2.78%,–
Nc1cccnc1N,inactive,inactive,inactive,inactive,–,inactive,–,–,–
CC(C)(c1ccc(Oc2ccc(N)cc2)cc1)c1ccc(Oc2ccc(N)cc2)cc1,–,inactive,–,inactive,–,–,–,–,21.9 µM (active)
CCOc1ccc([N+](=O)[O-])cc1,inactive,44.3 µM (active),inactive,inactive,–,inactive,–,–,49.7 µM (active)
C=COCCCC,inactive,inactive,inactive,inactive,–,inactive,–,–,–
CC(C)c1ccc2sc3ccccc3c(=O)c2c1,inactive,–,inactive,inactive,–,inactive,–,–,–
CN1CCN(CCCN2c3ccccc3Sc3ccc(Cl)cc32)CC1,inactive,–,inactive,21.3 µM (active),–,–,–,–,–
NCc1cccc(C2CCN(C(=O)c3ccc(C#Cc4ccccc4F)o3)CC2)c1,inactive,–,49 µM (active),54.9 µM (active),–,–,49 µM (active),–,–
CCN(CC)c1ccc(C=O)cc1,inactive,–,inactive,inactive,–,inactive,–,–,–
